# In all, about 370,000 compounds went through this assay and about 1,600 (0.43%) were called active. This excerpt belongs to a sample that is enriched for actives. A number with no mark means an inactive call. No stated cut-off is given here; in the data, active means inhibition above about 24%; inactive means the rest.
# Target: Major prion protein (Homo sapiens) (UniProt P04156)
# Assay: reduces human prion protein on the cell surface, primary screen, cell-based, TR-FRET (AID 720596); further: 0% = median of the test wells and 100% = reference compound wells
# Details: cell surface PrPC, TR-FRET read-out; at 13.8 µM; stronger effect = higher value
row,Compound,inhibition
1,Cc1ccc(NC(=O)C(=O)NCC2CCN(C(=O)c3cccc([N+](=O)[O-])c3)CC2)cc1,-5.67%
2,Cc1cccc(NC(=O)c2nc(S(=O)(=O)Cc3ccccc3)ncc2Cl)c1,70.4% (active)
3,O=C(O)CCc1nc2cc(Cl)ccc2n(Cc2ccccc2)c1=O,-3.72%
4,CCC(C)NC(=O)c1nn(C)c(=O)c2ccccc12 (stereo not given),-2.76%
5,O=C(Cn1nnc(-c2ccccc2)n1)NC(=O)NC1CCCC1,1.46%
6,CN(C)S(=O)(=O)c1ccc(NC(=O)COC(=O)c2n[nH]c3ccccc23)cc1,0.47%
7,Cc1cccc(CC(=O)N2CCN=C2SCc2ccc([N+](=O)[O-])cc2)c1,-5.21%
8,COc1ccc(CCN2C(=O)C3CC=C(C)CC3C2=O)cc1OC (stereo not given),-3.31%
9,CC(=O)N1CCCc2cc(S(=O)(=O)N3CCCC(C(=O)NCc4ccc(Cl)cc4)C3)ccc21 (stereo not given),29.3% (active)
10,Cc1cc(=O)n2[nH]c(-c3sccc3-n3c(C)ccc3C)cc2n1,13.4%
11,c1ccc(-n2ncc(-c3nn[nH]n3)n2)cc1,1.91%
12,CC1(C)Cc2ccccc2-c2[nH]c(=S)[nH]c(=O)c21,78.3% (active)
13,COc1ccc(Cn2cc(COC(=O)N(C)Cc3ccccc3)nn2)cc1,6.15%
14,O=C(O)C#Cc1cccc2ccccc12,17.9%
15,CC1(c2ccc3ccccc3c2)NC(=O)NC1=O (stereo not given),9.52%
16,Cc1sc(NC(=O)C2C3CCC(O3)C2C(=O)O)c(C(=O)OC(C)C)c1-c1ccc(Cl)cc1 (stereo not given),7.78%
17,CCOc1ccc(CCNC(=O)C2CCN(c3ccc(N4CCOCC4)nn3)CC2)cc1OCC,-16.1%
18,COc1ccc(CN2CCC(c3nc4ccc(Cl)cc4[nH]3)CC2)cc1,-13.1%
19,COCn1c(C(O)c2ccccc2)cc2ccccc21 (stereo not given),6.96%
20,N#C/C=C1\Sc2ccccc2C(=O)N1CC(=O)N1CCN(S(=O)(=O)c2ccccc2)CC1,59.8% (active)
21,Cc1[nH]c(C)c(S(=O)(=O)N2CCC(C)CC2)c1C(=O)N1CCCC1,-7.7%
22,CCc1ccc(OCC(=O)N(Cc2ccccc2)C2CCS(=O)(=O)C2)cc1 (stereo not given),7.58%
23,COc1ccc(C)cc1NC(=O)CSc1nnc2ccc(-c3ccccn3)nn12,-1.48%
24,COc1ccc(CC(=O)NC(C)c2ccc(Cl)c(Cl)c2)cc1S(=O)(=O)N1CCOCC1 (stereo not given),4.45%
25,CC1(C(=O)NS(=O)(=O)Cc2cccc(Cl)c2)CCN1C(=O)Cc1ccc(Cl)cc1Cl (stereo not given),1.42%

# Reference: PubChem BioAssay AID720596 (The Scripps Research Institute Molecular Screening Center, 2013)
